Test results reported in the supplement of paper PMC8728848.
Only a selection was taken, and the strongest signals are over-represented in it overall.

Legend:
Assay in all cases: glycan array binding signal (z-score within array); higher = stronger binding
Settings in all cases: glycan notation: IUPAC condensed, linker removed
[1] = target: GlcNAc(a1-4)Gal(b1-4)GlcNAc
Outline: (§1)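 The Consortium for Functional Glycomics database supplied 3228 glycan arrays, of which those lacking an available protein sequence were dropped. The binding signal, a within-array Z-score, was averaged across arrays of the same protein sequence and across linkers. Negative scores can be read as non-binding.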

[2] = target: GlcNAc(a1-4)Gal(b1-4)GlcNAc(b1-3)Gal(b1-4)[Fuc(a1-3)]GlcNAc(b1-3)Gal(b1-4)[Fuc(a1-3)]GlcNAc
Outline: as §1

[3] = target: GlcNAc(b1-2)Man(a1-3)[GlcNAc(b1-2)Man(a1-6)]Man(b1-4)GlcNAc(b1-4)GlcNAc
Outline: as §1

[4] = target: GlcNAc(b1-2)[GlcNAc(b1-4)]Man(a1-3)[GlcNAc(b1-4)][GlcNAc(b1-2)Man(a1-6)]Man(b1-4)GlcNAc(b1-4)GlcNAc
Outline: as §1

[5] = target: GlcNAc(b1-3)Gal(b1-3)GalNAc
Outline: as §1

GlcNAc(b1-3)Gal(b1-4)Glc = target: GlcNAc(b1-3)Gal(b1-4)Glc
Outline: as §1

GlcNAc(b1-3)GalNAc = target: GlcNAc(b1-3)GalNAc
Outline: as §1

[6] = target: GlcNAc(b1-4)GlcNAc(b1-4)GlcNAc(b1-4)GlcNAc(b1-4)GlcNAc(b1-4)GlcNAc
Outline: as §1

[7] = target: GlcNAc(b1-4)[GlcNAc(b1-6)]GalNAc
Outline: as §1

[8] = target: Neu5Ac(a2-3)Gal(b1-3)GalNAc(b1-3)Gal(a1-4)Gal(b1-4)Glc
Outline: as §1

[9] = target: Neu5Ac(a2-3)Gal(b1-3)GalNAc(b1-4)[Neu5Ac(a2-3)]Gal(b1-4)Glc
Outline: as §1

[10] = target: Neu5Ac(a2-3)Gal(b1-3)GlcNAc(b1-3)Gal(b1-3)GlcNAc
Outline: as §1

[11] = target: Neu5Ac(a2-3)Gal(b1-3)[Fuc(a1-4)]GlcNAc(b1-3)Gal(b1-3)[Fuc(a1-4)]GlcNAc
Outline: as §1

[12] = target: Neu5Ac(a2-3)Gal(b1-4)[Fuc(a1-3)]GlcNAc(b1-3)Gal(b1-4)GlcNAc
Outline: as §1

[13] = target: Neu5Ac(a2-6)Gal(b1-3)GlcNAc(b1-3)[Gal(b1-4)GlcNAc(b1-6)]Gal(b1-4)Glc
Outline: as §1

[14] = target: Neu5Ac(a2-6)Gal(b1-4)GlcNAc(b1-2)Man(a1-3)[GlcNAc(b1-2)Man(a1-6)]Man(b1-4)GlcNAc(b1-4)GlcNAc
Outline: as §1

[15] = target: Neu5Ac(a2-6)Gal(b1-4)GlcNAc(b1-3)GalNAc
Outline: as §1

[16] = target: Neu5Ac9Ac(a2-6)Gal(b1-4)GlcNAc
Outline: as §1

Neu5Gc(a2-3)Gal(b1-4)Glc = target: Neu5Gc(a2-3)Gal(b1-4)Glc
Outline: as §1

[17] = target: Neu5Gc(a2-3)Gal(b1-4)GlcNAc
Outline: as §1

[18] = target: Neu5Gc(a2-6)Gal(b1-4)GlcNAc
Outline: as §1

Neu5Gc(a2-6)GalNAc = target: Neu5Gc(a2-6)GalNAc
Outline: as §1

B1: CwpV (Clostridium difficile), B6EFG6 (protein)
chain: MKIPKKIAAMLTVTMIAGSSTAGIASAQTVATNLTGQERYETAVKISQDGWKNADEVVIVNDSSIADALSATPFAKAKNAPILLTSKDKLNDKTKAEIQRLKAKKVYLIGGTSVLSTNIEKEIKDLKISFERISGAERYQTSLELAKKLDAISDVKKIAVVNGEKGLADAVSVGAPAAQNNMPVILADSKNGTAVADKFIKDAGITQSYVVGGESSISEAVKNKLPNSTRLGGTDRNDTNAKVIKEFYKKTDLKNAYVTKDGMNKQDQLIDALAVGVLGAKNQSPVVLVGKNLSASQKSLVNSKSFDKITKVGGNGNETAFNEMKSLQEVKTVEAKTISELKSAIDKATANDVINFKPTSEVKEAFTIQTDKAVTVNLNGTYTKTVTINMPNGDVNNYAKVDDVVIDDVKDGTFVNYGKITNLKVNDKNGAKIENNSKGEIGSLTVASGASQVKVTNGGKITTVTNNSKGTTIDNKGTISSVKGDNSPTISGNSPSSNSSGGSSSSGGSSGGSSGGSSSSKVGQIKFSATDKQIKMASGDKTVDPSDNTYILKLTNGTVKDGDVKANVKVAGLPSGLDYTAVGNRSANTITITVSGTTSQSIQNDLNNVSVLVKAGAVSGTGATDSIANTTFEIKKYVAAPAVGQLTFDATDKQIKMASGDKTVDPSDDTYVLTLTKGTAKDGDIKANVEVTGLPSGLDYTAEGDSSANTITIPVSGTASPAVQTDLDNVSVLVKAGAVSETTATDSAANATFEVKKYVAPAVGQLTFDATDKQIKMASGDKTVDPSDDTYVLTLTKGTAKDGDIKANVEVTGLPSGLDYTAEGDSSANTITITVSGTASQAVQTDLDNVSVLVKAGAVSETTATDSAANATFEVKKYVAPAIGQLTFDATDKQIKMASGDKTVDPSDDTYVLTLTKGTAKDGDIKANVEVTGLPSGLDYTAEGDSSANTITITVSGTASQAVQTDLDNVSVLVKAGAVSETTATDSAANATFEVKKHASDPISTIGKISSGLSSLFNILK
In the case of B1, the “glycan array binding signal (z-score)” value [1] is reported as -0.192, the “glycan array binding signal (z-score)” value [2] is reported as 0.469 and the “glycan array binding signal (z-score)” value [3] is reported as -0.124. For the same binder, the “glycan array binding signal (z-score)” value [4] was -0.317, the “glycan array binding signal (z-score)” value [5] was -0.217 and the “glycan array binding signal (z-score)” value (GlcNAc(b1-3)Gal(b1-4)Glc) was -0.297. For the same binder, the “glycan array binding signal (z-score)” value (GlcNAc(b1-3)GalNAc) was -0.322, the “glycan array binding signal (z-score)” value [6] was 1.05 and the “glycan array binding signal (z-score)” value [7] was -0.284. The “glycan array binding signal (z-score)” value [8] was 11.2, the “glycan array binding signal (z-score)” value [9] was -0.101 and the “glycan array binding signal (z-score)” value [10] was -0.328. The “glycan array binding signal (z-score)” value [11] was 0.484, the “glycan array binding signal (z-score)” value [12] was 0.368 and the “glycan array binding signal (z-score)” value [13] was -0.21. The “glycan array binding signal (z-score)” value [14] was -0.249, the “glycan array binding signal (z-score)” value [15] was 0.056 and the “glycan array binding signal (z-score)” value [16] was -0.322. The “glycan array binding signal (z-score)” value (Neu5Gc(a2-3)Gal(b1-4)Glc) was -0.229, the “glycan array binding signal (z-score)” value [17] was -0.046 and the “glycan array binding signal (z-score)” value [18] was -0.292. For the same binder, the “glycan array binding signal (z-score)” value (Neu5Gc(a2-6)GalNAc) was -0.29.
